{"source": "PubChem BioAssay (NCI)", "note": "“And” between values parts separate entries of the source, which are not always exact repeats. Equal values may be shown once. About 83,000 compounds went through this panel and 20% of them were active in at least one assay; those are over-represented in the sample as a whole.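 Percent growth is the endpoint: 0 to 100 indicates growth inhibition (40 means 60% inhibition), 0 means no net growth, and negative values indicate cell death.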 The source made the active and inactive calls. The calls were made as follows: active = growth percent below 10; inactive = the rest.", "data": [{"test_system": "LOX IMVI melanoma", "test": "NCI-60 one-dose screen, 48 h (100 = growth as untreated, 0 = no growth, -100 = all killed)", "settings": "10 µM unless noted", "values": [{"smiles": "Cc1ccc(C(=O)Nc2ccc(CN3CCN(C)CC3)c(C(F)(F)F)c2)cc1C#Cc1cnc(N)cc1C#N", "growth": "-90.1% (active)"}, {"smiles": "COc1cc(/C=C(/c2ccccc2)[N+](=O)[O-])c(OC)c2c1OCO2", "growth": "-87.6% (active)"}, {"smiles": "C[C@@H]1CC[C@@H]2[C@@H]1[C@H](OC(=O)/C=C/c1ccccc1)[C@]1(c3ccccc3)C[C@@H](NC(=O)CO)[C@@]2(C)O1", "growth": "96.1% (inactive)"}, {"smiles": "Nc1ccc(-c2nc3ccc4[nH]ncc4c3c3c2CCCC3)cc1F", "growth": "29.4% (inactive)"}, {"smiles": "C=C1CCC2C3(C)COC(c4ccc(NC(C)=O)cc4)OC3CCC2(C)C1C/C=C1/C(=O)OCC1O", "note": "(stereo unspecified)", "growth": "55.4% (inactive)"}, {"smiles": "Cc1c(C(C)(C)O)cn2ncnc(Oc3ccc(NC(=O)Nc4ccc(Cl)c(C(F)(F)F)c4)cc3)c12", "growth": "-9.63% (active)"}, {"smiles": "Cc1ccccc1SSc1ccccc1C", "growth": "72% (inactive)"}, {"smiles": "O=C(CC1(O)C(=O)Nc2ccc(Br)cc21)c1ccc(Cl)cc1", "note": "(stereo unspecified)", "growth": "99.3% (inactive)"}, {"smiles": "O/N=C(/c1ccccc1)c1ccc2c3c(cccc13)CC2", "growth": "89.6% (inactive) and 89.1% (inactive)"}, {"smiles": "Cc1ccc(/C=C2\\COc3ccc(O)c(O)c3C2=O)cc1", "growth": "-83.3% (active)"}, {"smiles": "CC1(Cc2ccccc2)CC2=C(C(=O)O1)C(c1ccccc1)NC(=O)N2", "note": "(stereo unspecified)", "growth": "95.3% (inactive)"}, {"smiles": "[Cu+].[NH-][C@H]1C[N-]C(=O)[C@H]([C@H]2CCN=C(N)N2)[N-]C(=O)/C(=C\\NC(N)=O)[N-]C(=O)[C@H](CNC(=O)C[C@@H](N)CCCN)[N-]C(=O)[C@H](CO)[N-]C1=O", "growth": "98.7% (inactive)"}, {"smiles": "S=c1nc(CS)[nH]c2ccccc12", "growth": "91% (inactive)"}, {"smiles": "Cc1oc2c(Cc3ccc(NC(=O)c4ccc(Cl)cc4)cc3)ncnc2c1C(=O)NO", "growth": "102% (inactive)"}, {"smiles": "COc1ccc2c(c1)CCNC21C(=O)Nc2c(Br)cc(Br)cc21", "note": "(stereo unspecified)", "growth": "102% (inactive)"}, {"smiles": "COC(=O)c1nc(-c2ccccc2)oc1S(=O)(=O)N(C)CCO", "growth": "71.6% (inactive)"}, {"smiles": "[2H]C([2H])([2H])Oc1cccc(/C=C/C(=O)/C=C(/C=C/c2cccc(OC([2H])([2H])[2H])c2OC([2H])([2H])[2H])OB(F)F)c1OC([2H])([2H])[2H]", "growth": "54.6% (inactive)"}, {"smiles": "N#Cc1ccccc1OCC(=O)Nc1nc2c(s1)COc1ccccc1-2", "growth": "90.6% (inactive)"}, {"smiles": "COc1cc(/C=C2/C=C(c3ccc(C(C)(C)C)cc3)N(CCc3ccc(S(N)(=O)=O)cc3)C2=O)cc(OC)c1OC", "growth": "42.2% (inactive)"}, {"smiles": "Nc1n[nH]c2cccc(C#Cc3cccc(NC(=O)c4ccc(N5CCOCC5)c(C(F)(F)F)c4)c3)c12", "growth": "-96.9% (active)"}, {"smiles": "Cc1nn(-c2nc(-c3cc4ccccc4oc3=O)cs2)c(C)c1N=Nc1ccccc1", "growth": "96.7% (inactive)"}, {"smiles": "Cc1nnc(NS(=O)(=O)c2ccc(N=Nc3ccc(N)nc3N)cc2)s1", "growth": "93.2% (inactive) and 101% (inactive)"}, {"smiles": "COc1ccc(-c2csc(NC(=O)CN3CCN(CCO)CC3)n2)cc1NS(=O)(=O)c1cccc2c(N(C)C)cccc12", "growth": "-57.9% (active)"}, {"smiles": "C=C(c1ccc(C(=O)O)cc1)c1cc2c(cc1C)C(C)(C)CCC2(C)C", "growth": "80.2% (inactive) and 81.8% (inactive)"}, {"smiles": "O=[N+]([O-])c1cc(C(F)(F)F)ccc1Sc1ccc(C(F)(F)F)cc1[N+](=O)[O-]", "growth": "28.1% (inactive)"}, {"smiles": "COc1ccc2c(O)c(/C=C3\\N=Nc4nc(C)ccc43)oc2c1CC1CCNCC1", "growth": "5.08% (active)"}, {"smiles": "Cc1ccc(Nc2nc(-c3cc(O)c(C)c(C)c3O)cs2)cc1", "growth": "75.1% (inactive)"}, {"smiles": "COc1cc(N=Nc2ccc(O)c3ncccc23)c2ncccc2c1", "growth": "4.79% (active)"}, {"smiles": "CCCCCCCC/C=C\\CCCCCCCCOc1ccccc1CC(=O)NCC[N+]1(C)CCOCC1", "growth": "71.8% (inactive)"}, {"smiles": "Nc1ccc(S(=O)(=O)c2ccc(N)cc2)cc1", "growth": "94.6% (inactive) and 102% (inactive)"}, {"smiles": "C[C@]12CCc3c(ccc4cc(O)ccc34)[C@@H]1C[C@H](O)[C@@H]2O", "growth": "93.3% (inactive)"}, {"smiles": "COc1ccc(C(c2cc(OC)c(OC)c(OC)c2)n2ccnc2)cc1O", "note": "(stereo unspecified)", "growth": "25.7% (inactive)"}, {"smiles": "CN(C)CCCn1c2c(c3ccc(N4CCNCC4)cc3c1=O)C(=O)c1ccccc1-2", "growth": "-90% (active)"}, {"smiles": "Clc1ccc(Nc2nc(Nc3ccc(Cl)cc3)nc(Nc3ccc(-c4cc(-c5cccc(Cl)c5)on4)cc3)n2)cc1", "growth": "79.4% (inactive)"}, {"smiles": "N#Cc1ccccc1-c1ccc(Cn2c(-c3cscn3)nc3c(Cl)cccc32)cc1", "growth": "65.7% (inactive)"}, {"smiles": "O=C(NNc1ccccc1)c1ccccc1", "growth": "58.4% (inactive) and 52.7% (inactive)"}, {"smiles": "CCOc1ccc(N2C(N)=NC(N)=NC2(C)C)cc1", "growth": "36.7% (inactive) and 90.1% (inactive)"}, {"smiles": "O=C1c2cc3c(cc2-c2c1c1ccc(Cl)cc1c(=O)n2CCCn1ccnc1)OCO3", "growth": "-76.8% (active)"}]}, {"test_system": "SK-MEL-28 melanoma", "test": "NCI-60 one-dose screen, 48 h (100 = growth as untreated, 0 = no growth, -100 = all killed)", "settings": "10 µM unless noted", "values": [{"smiles": "Cc1ccc(C(=O)Nc2ccc(CN3CCN(C)CC3)c(C(F)(F)F)c2)cc1C#Cc1cnc(N)cc1C#N", "growth": "-83.3% (active)"}, {"smiles": "COc1cc(/C=C(/c2ccccc2)[N+](=O)[O-])c(OC)c2c1OCO2", "growth": "-12.1% (active)"}, {"smiles": "C[C@@H]1CC[C@@H]2[C@@H]1[C@H](OC(=O)/C=C/c1ccccc1)[C@]1(c3ccccc3)C[C@@H](NC(=O)CO)[C@@]2(C)O1", "growth": "103% (inactive)"}, {"smiles": "Nc1ccc(-c2nc3ccc4[nH]ncc4c3c3c2CCCC3)cc1F", "growth": "34.4% (inactive)"}, {"smiles": "C=C1CCC2C3(C)COC(c4ccc(NC(C)=O)cc4)OC3CCC2(C)C1C/C=C1/C(=O)OCC1O", "note": "(stereo unspecified)", "growth": "88.6% (inactive)"}, {"smiles": "Cc1c(C(C)(C)O)cn2ncnc(Oc3ccc(NC(=O)Nc4ccc(Cl)c(C(F)(F)F)c4)cc3)c12", "growth": "53.1% (inactive)"}, {"smiles": "Cc1ccccc1SSc1ccccc1C", "growth": "121% (inactive)"}, {"smiles": "O=C(CC1(O)C(=O)Nc2ccc(Br)cc21)c1ccc(Cl)cc1", "note": "(stereo unspecified)", "growth": "120% (inactive)"}, {"smiles": "O/N=C(/c1ccccc1)c1ccc2c3c(cccc13)CC2", "growth": "92.8% (inactive) and 87.5% (inactive)"}, {"smiles": "Cc1ccc(/C=C2\\COc3ccc(O)c(O)c3C2=O)cc1", "growth": "35.6% (inactive)"}, {"smiles": "CC1(Cc2ccccc2)CC2=C(C(=O)O1)C(c1ccccc1)NC(=O)N2", "note": "(stereo unspecified)", "growth": "116% (inactive)"}, {"smiles": "[Cu+].[NH-][C@H]1C[N-]C(=O)[C@H]([C@H]2CCN=C(N)N2)[N-]C(=O)/C(=C\\NC(N)=O)[N-]C(=O)[C@H](CNC(=O)C[C@@H](N)CCCN)[N-]C(=O)[C@H](CO)[N-]C1=O", "growth": "110% (inactive)"}, {"smiles": "S=c1nc(CS)[nH]c2ccccc12", "growth": "105% (inactive)"}, {"smiles": "Cc1oc2c(Cc3ccc(NC(=O)c4ccc(Cl)cc4)cc3)ncnc2c1C(=O)NO", "growth": "107% (inactive)"}, {"smiles": "COc1ccc2c(c1)CCNC21C(=O)Nc2c(Br)cc(Br)cc21", "note": "(stereo unspecified)", "growth": "101% (inactive)"}, {"smiles": "COC(=O)c1nc(-c2ccccc2)oc1S(=O)(=O)N(C)CCO", "growth": "69.8% (inactive)"}, {"smiles": "[2H]C([2H])([2H])Oc1cccc(/C=C/C(=O)/C=C(/C=C/c2cccc(OC([2H])([2H])[2H])c2OC([2H])([2H])[2H])OB(F)F)c1OC([2H])([2H])[2H]", "growth": "88.5% (inactive)"}, {"smiles": "N#Cc1ccccc1OCC(=O)Nc1nc2c(s1)COc1ccccc1-2", "growth": "116% (inactive)"}, {"smiles": "COc1cc(/C=C2/C=C(c3ccc(C(C)(C)C)cc3)N(CCc3ccc(S(N)(=O)=O)cc3)C2=O)cc(OC)c1OC", "growth": "61.9% (inactive)"}, {"smiles": "Nc1n[nH]c2cccc(C#Cc3cccc(NC(=O)c4ccc(N5CCOCC5)c(C(F)(F)F)c4)c3)c12", "growth": "8.55% (active)"}, {"smiles": "Cc1nn(-c2nc(-c3cc4ccccc4oc3=O)cs2)c(C)c1N=Nc1ccccc1", "growth": "108% (inactive)"}, {"smiles": "Cc1nnc(NS(=O)(=O)c2ccc(N=Nc3ccc(N)nc3N)cc2)s1", "growth": "111% (inactive) and 116% (inactive)"}, {"smiles": "COc1ccc(-c2csc(NC(=O)CN3CCN(CCO)CC3)n2)cc1NS(=O)(=O)c1cccc2c(N(C)C)cccc12", "growth": "-2.57% (active)"}, {"smiles": "C=C(c1ccc(C(=O)O)cc1)c1cc2c(cc1C)C(C)(C)CCC2(C)C", "growth": "137% (inactive) and 72.9% (inactive)"}, {"smiles": "O=[N+]([O-])c1cc(C(F)(F)F)ccc1Sc1ccc(C(F)(F)F)cc1[N+](=O)[O-]", "growth": "80.6% (inactive)"}, {"smiles": "COc1ccc2c(O)c(/C=C3\\N=Nc4nc(C)ccc43)oc2c1CC1CCNCC1", "growth": "-68.4% (active)"}, {"smiles": "Cc1ccc(Nc2nc(-c3cc(O)c(C)c(C)c3O)cs2)cc1", "growth": "115% (inactive)"}, {"smiles": "COc1cc(N=Nc2ccc(O)c3ncccc23)c2ncccc2c1", "growth": "42% (inactive)"}, {"smiles": "CCCCCCCC/C=C\\CCCCCCCCOc1ccccc1CC(=O)NCC[N+]1(C)CCOCC1", "growth": "93.8% (inactive)"}, {"smiles": "Nc1ccc(S(=O)(=O)c2ccc(N)cc2)cc1", "growth": "114% (inactive) and 102% (inactive)"}, {"smiles": "C[C@]12CCc3c(ccc4cc(O)ccc34)[C@@H]1C[C@H](O)[C@@H]2O", "growth": "110% (inactive)"}, {"smiles": "COc1ccc(C(c2cc(OC)c(OC)c(OC)c2)n2ccnc2)cc1O", "note": "(stereo unspecified)", "growth": "62.9% (inactive)"}, {"smiles": "CN(C)CCCn1c2c(c3ccc(N4CCNCC4)cc3c1=O)C(=O)c1ccccc1-2", "growth": "59.7% (inactive)"}, {"smiles": "Clc1ccc(Nc2nc(Nc3ccc(Cl)cc3)nc(Nc3ccc(-c4cc(-c5cccc(Cl)c5)on4)cc3)n2)cc1", "growth": "108% (inactive)"}, {"smiles": "N#Cc1ccccc1-c1ccc(Cn2c(-c3cscn3)nc3c(Cl)cccc32)cc1", "growth": "105% (inactive)"}, {"smiles": "O=C(NNc1ccccc1)c1ccccc1", "growth": "89.8% (inactive) and 108% (inactive)"}, {"smiles": "CCOc1ccc(N2C(N)=NC(N)=NC2(C)C)cc1", "growth": "31.2% (inactive) and 113% (inactive)"}, {"smiles": "O=C1c2cc3c(cc2-c2c1c1ccc(Cl)cc1c(=O)n2CCCn1ccnc1)OCO3", "growth": "15.5% (inactive)"}]}]}
